{"source": "PubChem BioAssay AID1626", "about": "(SRMLSC, 2009)", "note": "“And” between values parts separate entries of the source, which are not always exact repeats. Equal entries are not always repeated. The whole screen tested about 220,000 compounds, of which about 2,000 (0.91%) were called active. Another 2% or so got no clear call; they are omitted. The list is a sample of the results. Entries with a potency or affinity are not part of this list. Values without a mark were called inactive. Cut-off read from the data, not from the text of the source: inconclusive = inhibition above about 80% without an active follow-up result; inactive = below that; test concentration not stated here.", "data": [{"test": "M. tuberculosis H37Rv growth inhibitors, H37Rv strain (AID 1626);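 note: bacteria incubated seven days before Alamar blue readout; 0% = bacteria only wells and 100% = bacteria with antibiotic wells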", "conditions": "active compounds read high, concentration not given here", "values": [{"smiles": "Cc1cccc(NC(=S)NCc2cccs2)c1C", "inhibition": "9.19%"}, {"smiles": "Cc1ccnc(NS(=O)(=O)c2ccc(Cl)nc2)c1", "inhibition": "-4.15%"}, {"smiles": "CCNC(=S)/N=C(/Nc1ccc(OC)cc1)Nc1nc(C)cc(C)n1", "inhibition": "-8.72%"}, {"smiles": "CCSc1nnc(NC(=O)c2ccccc2)s1", "inhibition": "0.13%"}, {"smiles": "CCC(CC)c1nnc(NC(=O)c2ccco2)s1", "inhibition": "-8.07%"}, {"smiles": "CCc1nnc(NC(=O)c2ccncc2)s1", "inhibition": "-7.55%"}, {"smiles": "CCC(CC)c1nnc(NC(=O)c2cc(-c3ccccc3)nc3ccccc23)s1", "inhibition": "65.7%"}, {"smiles": "CCSc1nnc(NC(=O)c2cccc3ccccc23)s1", "inhibition": "3.82%"}, {"smiles": "CCc1nnc(NC(=O)c2c(OC)cccc2OC)s1", "inhibition": "-2.43%"}, {"smiles": "O=C(CSC1=NCCN1)NC12CC3CC(CC(C3)C1)C2", "inhibition": "-6.99%"}, {"smiles": "CCN(CC)S(=O)(=O)c1cc([N+](=O)[O-])ccc1N=Nc1c(O)[nH]c2ccccc12", "inhibition": "0.25%"}, {"smiles": "COc1cccc(/C=N/NC(=S)Nc2cccnc2)c1", "inhibition": "3.92%"}, {"smiles": "Cc1nnc(SCC(=O)N2CCC(Cc3ccccc3)CC2)n(N)c1=O", "inhibition": "7%"}, {"smiles": "COc1ccc(C2Nc3ccccc3C(=O)N2NC(=O)c2ccccc2)cc1OC", "note": "(centres undefined)", "inhibition": "2.58%"}, {"smiles": "COc1cccc(NC(=O)CN(C)CC(=O)Nc2ccc(Cl)cc2[N+](=O)[O-])c1", "inhibition": "7.39%"}, {"smiles": "Cc1cc(NCCN2CCOCC2)n2nc(C)c(-c3ccc(Cl)cc3)c2n1", "inhibition": "17.9%"}, {"smiles": "Cc1cccc(-c2cc3nc(C)cc(NCCCn4ccnc4)n3n2)c1", "inhibition": "5.02%"}, {"smiles": "Cc1cc(NCCCn2ccnc2)n2nc(-c3ccc(F)cc3)cc2n1", "inhibition": "-4.87%"}, {"smiles": "COCCNc1cc(C)nc2cc(-c3ccc(C)cc3)nn12", "inhibition": "-4.32%"}, {"smiles": "Cc1cccc(-c2cc3nc(C)cc(NCCCN(C)C)n3n2)c1", "inhibition": "-0.01%"}, {"smiles": "Cc1cc(NCCCn2ccnc2)n2nc(C)c(-c3ccccc3)c2n1", "inhibition": "-2.71%"}, {"smiles": "CCC(=O)Nc1ccccc1C(=O)OCc1ccc(C(=O)c2ccccc2)cc1", "inhibition": "27.4%"}, {"smiles": "Nn1c(SCC(=O)N2CCOCC2)nnc1C1CC1", "inhibition": "-3.01%"}, {"smiles": "CCOC(=O)c1cc(N)cc([N+](=O)[O-])c1", "inhibition": "5.48%"}, {"smiles": "Cc1cccc(C)c1NC(=S)N1CCCN(C)CC1", "inhibition": "-1.16%"}, {"smiles": "CCC(CC)C(=O)N1CCCC(c2nc(-c3cccs3)no2)C1", "note": "(centres undefined)", "inhibition": "10%"}, {"smiles": "CC1(OC(=O)CCc2ccccc2)C(=O)C=C2C=C3CCCN3C=C2C1=O", "note": "(centres undefined)", "inhibition": "6.27%"}, {"smiles": "C/C(Cl)=C/Cn1c(SCC(C)C)nc2c1c(=O)[nH]c(=O)n2C", "inhibition": "3.03%"}, {"smiles": "COc1cccc(NC(=O)N2CCOCC2)c1", "inhibition": "-7.85%"}, {"smiles": "O=C(Oc1ccc(-c2cnc3ccccc3n2)cc1)c1ccco1", "inhibition": "7.39%"}, {"smiles": "O=C(Nc1cccc(-c2cnc3ccccc3n2)c1)c1ccco1", "inhibition": "-2.67%"}, {"smiles": "O=C(Oc1ccc(-c2cnc3ccccc3n2)cc1)c1cccc([N+](=O)[O-])c1", "inhibition": "24%"}, {"smiles": "O=C(Oc1ccc(-c2cnc3ccccc3n2)cc1)c1cc([N+](=O)[O-])ccc1Cl", "inhibition": "71.7%"}, {"smiles": "COc1ccc(OC)c(-c2cc(C(=O)Nc3c(C)nn(Cc4ccccc4C)c3C)no2)c1", "inhibition": "72.8%"}, {"smiles": "Cc1ccccc1NC(=O)CN1C(=S)NC(C)(C)CC1C", "note": "(centres undefined)", "inhibition": "2.34%"}, {"smiles": "Cc1sc2ncnc(Sc3nnnn3-c3ccc(Cl)cc3)c2c1C", "inhibition": "-0.98%"}, {"smiles": "CSc1nnnn1-c1ccc(Cl)cc1", "inhibition": "-2.8%"}, {"smiles": "Cc1ccc(-n2cccc2C(=O)NS(=O)(=O)c2ccc(C)cc2)cc1", "inhibition": "-6.02%"}, {"smiles": "CCc1ccc(OCC(=O)O/N=C(\\N)c2ccccn2)cc1", "inhibition": "8.77%"}, {"smiles": "O=C(CSc1nc(-c2ccccc2)c(-c2ccccc2)[nH]1)NCC1CCCO1", "note": "(centres undefined)", "inhibition": "-3.58%"}, {"smiles": "N#CC1=C(S)N(c2ccccc2)C(c2ccc(-c3cccc(Cl)c3)o2)NC1=O", "note": "(centres undefined)", "inhibition": "4.44%"}, {"smiles": "N#CC1=C(S)N(c2ccccc2)C(c2ccc(-c3cc(Cl)ccc3Cl)o2)NC1=O", "note": "(centres undefined)", "inhibition": "9.36%"}, {"smiles": "C/C=C/c1ccc(OCCCCNCc2ccco2)c(OC)c1", "inhibition": "-4.41%"}, {"smiles": "CCCN(CCC)C(=O)CC(c1ccccc1)c1ccc(C)cc1O", "note": "(centres undefined)", "inhibition": "2.31%"}, {"smiles": "CCN(CC(=O)NCCC1=CCCCC1)S(=O)(=O)c1ccccc1", "inhibition": "-1.16%"}, {"smiles": "CCOC(=O)N1CCN(C(=O)c2ccc3nc(N4CCCCC4)sc3c2)CC1", "inhibition": "-6.19%"}, {"smiles": "COc1cccc(N2CCN(C(=O)c3ccc4nc(N5CCCCC5)sc4c3)CC2)c1", "inhibition": "5.19%"}, {"smiles": "CSCCNC(=O)c1cccc(Cl)c1", "inhibition": "3.62%"}, {"smiles": "Cn1c(=O)c2c(nc(CN3CCOCC3)n2CC(=O)c2ccccc2)n(C)c1=O", "inhibition": "-10.9%"}, {"smiles": "CN1CCN(c2ncnc3c2c(-c2ccccc2)cn3-c2ccc(F)cc2)CC1", "inhibition": "5.53%"}, {"smiles": "Cc1scc(C(=O)N/N=C/c2ccc(OCC(C)C)cc2)c1C", "inhibition": "6.9%"}, {"smiles": "COc1ccc(/C=C/c2ccncc2)cc1", "inhibition": "-1.37%"}, {"smiles": "Cc1ccc(-c2cc(-c3ccc(C)cc3)[n+](C)o2)cc1", "inhibition": "-0.95%"}, {"smiles": "COc1cccc(NC(=O)Cn2c(CCC(=O)O)ccc2-c2cccs2)c1", "inhibition": "-0.82%"}, {"smiles": "Cc1ccccc1NC(=O)c1ccc(CSc2ncccn2)cc1", "inhibition": "5.28%"}, {"smiles": "CCn1cc(CNC(=O)c2ccc(C)s2)cn1", "inhibition": "-1.4%"}, {"smiles": "CCn1cc(CNC(=O)c2cccc([N+](=O)[O-])c2)cn1", "inhibition": "-9.32%"}, {"smiles": "O=C(NCc1ccc(F)cc1)c1ccc(N2CCc3ccccc32)c([N+](=O)[O-])c1", "inhibition": "13.9%"}, {"smiles": "CS(=O)(=O)c1ccc(C(=O)NCc2ccc(F)cc2)cc1", "inhibition": "-6.92%"}, {"smiles": "CCOc1ccc(NC(=O)N2CCN(S(C)(=O)=O)CC2)cc1", "inhibition": "-3.68%"}, {"smiles": "COc1ccc(-n2cnc3c(sc4nccc(N(C)C)c43)c2=O)cc1", "inhibition": "10.5%"}, {"smiles": "COc1ccc(C=C2C(=O)OC(C)(C)OC2=O)cc1OC", "inhibition": "-16.1%"}, {"smiles": "CN(C)c1ccc(C=C2C(=O)OC(C)(C)OC2=O)cc1", "inhibition": "-0.63%"}, {"smiles": "COC(=O)CN(c1ccccc1)S(=O)(=O)c1cc(Br)ccc1OC", "inhibition": "5.26%"}, {"smiles": "CCOC(=O)Cc1csc(NC(=O)c2ccc(C)cc2)n1", "inhibition": "-1.68%"}, {"smiles": "CCOC(=O)Cc1csc(NC(=O)c2cc3c(s2)CCCC3)n1", "inhibition": "6.6%"}, {"smiles": "Cc1ccc(/C=C/C(=O)c2ccc(O)cc2)cc1", "inhibition": "11.5%"}, {"smiles": "CCOC(=O)Nc1ccc(C(=O)/C=C/c2ccccc2)cc1", "inhibition": "10.2%"}, {"smiles": "CSc1ccc(/C=C/C(=O)Nc2ccccc2)cc1", "inhibition": "33.9%"}, {"smiles": "CSc1ccc(/C=C/C(=O)c2ccc(NC(=O)C(C)C)cc2)cc1", "inhibition": "75.2%"}, {"smiles": "COc1ccccc1/C=C/C(=O)c1ccc(NC(C)=O)cc1", "inhibition": "94.1%"}, {"smiles": "CCOc1ccc(C(=O)/C=C/c2ccc(SC)cc2)cc1", "inhibition": "-1.12%"}, {"smiles": "O=C(Nc1nnc(CC2=CCCCC2)s1)Nc1ccccc1F", "inhibition": "-2.47%"}, {"smiles": "Cc1nnc2c3ccccc3c(-c3ccccc3)nn12", "inhibition": "5.99%"}, {"smiles": "CCCC(=O)c1c[nH]c(C(=O)NCc2ccco2)c1", "inhibition": "-9.43%"}, {"smiles": "Cc1ccc(Cn2cc(/C=N/NC(=O)Cc3nnc(NC(=O)c4ccc(C)cc4)s3)c3ccccc32)cc1", "inhibition": "7.8%"}, {"smiles": "O=C(CCNC(=O)c1ccco1)NCc1ccccc1", "inhibition": "0.15%"}, {"smiles": "COc1ccc(N2CCN(c3nc(NCCc4ccc(OC)c(OC)c4)nc(OC)n3)CC2)cc1", "inhibition": "34.2%"}, {"smiles": "COc1ccc(CCNc2nc(N3CCOCC3)nc(N3CCOCC3)n2)cc1OC", "inhibition": "8.14%"}, {"smiles": "CC(C)CCN1CCN(Cc2ccc(C#CC(C)(C)O)s2)CC1CCO", "note": "(centres undefined)", "inhibition": "9.71%"}, {"smiles": "CC(=O)c1ccc(-c2ccc(C(=O)N3CCCc4ccccc43)o2)cc1", "inhibition": "17.9%"}, {"smiles": "CSc1sc(-c2ccnc(=S)[nH]2)c(-c2ccccc2)c1C#N", "inhibition": "-4.19%"}, {"smiles": "COC(=O)Nc1ccc(Oc2ccccc2)cc1", "inhibition": "-4.37%"}, {"smiles": "CCOC(=O)N1CCN(CCC(=O)Nc2cccc(Br)c2)CC1", "inhibition": "-0.92% and -12.2%"}, {"smiles": "CCOC(=O)N1CCN(CCC(=O)Nc2ccc(Br)cc2)CC1", "inhibition": "-16.8%"}, {"smiles": "COc1ccccc1NC(=O)CSCc1nc2ccccc2[nH]1", "inhibition": "-0.98%"}, {"smiles": "Cc1ccc(C(=O)NCc2ccccc2)cc1Br", "inhibition": "-8.73%"}, {"smiles": "Cc1ccc(NC(=O)CNCc2ccccc2)c(Br)c1", "inhibition": "-0.29%"}, {"smiles": "O=C(CSCc1nc2ccccc2[nH]1)Nc1ccccc1", "inhibition": "0.99%"}, {"smiles": "O=C(CNCc1ccccc1)Nc1ccc(F)cc1", "inhibition": "-5.31%"}, {"smiles": "CCc1cccc(NC(=S)N(CCCN2CCOCC2)C(C)c2cc3cccc(OC)c3o2)c1", "note": "(centres undefined)", "inhibition": "-11.9%"}, {"smiles": "COc1ccc(CNC(=O)CCSCc2cccc(Cl)c2)c(OC)c1", "inhibition": "-4.73%"}, {"smiles": "O=C(Nc1nc(-c2ccc(S(=O)(=O)N3CCCC3)cc2)cs1)c1ccco1", "inhibition": "7.57%"}, {"smiles": "COCCOCCn1c(/C=C/c2ccccc2)nc2ccccc21", "inhibition": "11%"}, {"smiles": "O=S(=O)(NCc1ccccc1)c1ccccc1Br", "inhibition": "4.19%"}, {"smiles": "CCN(CC)S(=O)(=O)c1ccc2c(c1)nc(CCC(=O)Nc1ccccc1Cc1ccccc1)n2CC", "inhibition": "-0.79%"}, {"smiles": "COc1ccc(/C=C2\\SC(=S)NC2=O)cc1OS(=O)(=O)c1ccc(NC(C)=O)cc1", "inhibition": "-3.97%"}, {"smiles": "Cc1ccccc1N(CC(=O)Nc1ccccc1C(=O)O)S(C)(=O)=O", "inhibition": "-1.04%"}, {"smiles": "CCN(CC)c1nc(-c2nn[nH]n2)nc(N(CC)CC)n1", "inhibition": "-3.01%"}]}]}
